# GPR151 ag: activators of human GPR151, primary screen, cell-based, PathHunter beta-arrestin, luminescence. G-protein coupled receptor 151 (Homo sapiens), Q8TDV0. PathHunter beta-arrestin GPR151 cells. activation, % at 11.2 µM. hit rate 1% among 650,000. AID 1508602, 2020; in the data active = activation above about 4.9%
# Target sequence (Q8TDV0 whole entry, looked up): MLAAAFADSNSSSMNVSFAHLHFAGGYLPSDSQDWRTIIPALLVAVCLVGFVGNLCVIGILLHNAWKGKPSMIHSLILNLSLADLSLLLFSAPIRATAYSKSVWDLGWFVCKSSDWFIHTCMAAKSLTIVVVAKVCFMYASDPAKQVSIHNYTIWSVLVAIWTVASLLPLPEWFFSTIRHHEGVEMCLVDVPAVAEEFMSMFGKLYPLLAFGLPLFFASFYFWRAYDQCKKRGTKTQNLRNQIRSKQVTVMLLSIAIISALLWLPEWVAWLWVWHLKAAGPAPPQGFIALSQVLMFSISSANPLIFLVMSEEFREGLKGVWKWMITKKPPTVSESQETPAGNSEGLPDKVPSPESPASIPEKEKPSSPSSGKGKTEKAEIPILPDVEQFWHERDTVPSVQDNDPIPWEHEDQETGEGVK
# TEAD-YAP inh: TEAD-YAP interaction inhibition, primary screen, TEAD-YAP interaction inhibitor project, luminescence, HEK-TIYL cells; inhibition, % at 9.12 µM; TEAD-Gal4/YAP UAS-luciferase luminescence; hit rate 1.4% among 640,000; in the data active = inhibition above about 32%
# MITF inh: MITF inhibitors, primary screen, biochemical, AlphaScreen, human | Microphthalmia-associated transcription factor (Homo sapiens), O75030 | AlphaScreen MITF homodimerization, bead proximity signal | inhibition, % at 2.6 µM | hit rate 0.91% among 650,000 | AID 1259374, 2018; in the data active = inhibition above about 50%
# FBW7 act: FBW7 E3 ligase activators, primary screen, biochemical, AlphaScreen, human. hit rate 0.13% among 650,000. AlphaScreen FBW7–phospho-cyclin E peptide binding, activator screen. AID 1259310, 2017. F-box/WD repeat-containing protein 7 (Homo sapiens), Q969H0. normalized activity (activation), % at 26.1 µM; in the data active = normalized activity above about 1.9%;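 also: purified mutant Fbw7 with reduced substrate affinity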
# GPR151 confirm: GPR151 activators, triplicate retest, confirmation, cell-based, PathHunter beta-arrestin, luminescence; shares compounds with GPR151 ag; GPR151 PathHunter beta-arrestin cells, 90 min; % of EA-reagent control over plate median; activation, % at 11.2 µM; 6,700 tested, under 10 active; AID 1508609, 2020;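 active = mean percent activation across replicates above the confirmation screen cutoff of 4.91%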
# GPR119 counter: GPR119 activators in beta-arrestin cells, counter-screen for GPR151 activator project, cell-based, PathHunter beta-arrestin, luminescence, triplicate | shares compounds with GPR151 ag | 90 min; 0 = compound-well median, 100 = enzyme-acceptor control | activation, % at 11.2 µM | hit rate 0.3% among 6,700;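 active = mean percent activation in the counterscreen above 29.09%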;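 also: counterscreen on off-target GPR119 to flag nonselective hits from the GPR151 activator screen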
# Hits are given with their value; n = inactive; x = no result given; ! = not confirmed by another sample. In the library only some 3.5% were active in any assay of this set; here they are far more common.
SMILES,GPR151 ag,TEAD-YAP inh,MITF inh,FBW7 act,GPR151 confirm,GPR119 counter
CCCCCCCCCCCCCCCC(=O)NCCO,9.1!,n,n,n,n,n
S=C(NCc1ccco1)N1CCN(C2CCCCC2)CC1,6.1,n,n,n,n,n
O=C(NCc1ccc(Cl)cc1)C1CCC(Cn2c(=S)[nH]c3ccsc3c2=O)CC1 (stereo not given),7.0,n,n,n,n,n
Cc1ccccc1OC1=NS(=O)(=O)c2cc([N+](=O)[O-])ccc21,8.6,n,n,n,n,n
O=C1c2ccccc2C(=O)N1COC(=O)C12CC3CC(CC(C3)C1)C2,n,n,n,n,x,x
CCCCC[C@H](O)/C=C/[C@H]1[C@H](O)CC(=O)[C@@H]1C/C=C\CCCC(=O)NCCO,n,x,n,x,x,x
CCOC(=O)c1c(C)[nH]c(C(=O)N/N=C\c2ccccc2)c1C,n,n,n,n,x,x
Cc1ccccc1N1CCN(Cc2cccnc2)CC1,n,n,n,n,x,x
Cc1ccnc(NS(=O)(=O)c2ccc([N+](=O)[O-])cc2)n1,7.5,n,n,n,n,n
CN(C)c1nc(Nc2ccc(F)cc2)c2cnn(C)c2n1,n,n,n,n,x,x
Cc1ccc(N2C(=O)C3CC=CC(C)C3C2=O)cc1 (stereo not given),12,n,n,n,n,n
COc1ccc(OCC(=O)O/N=C(\N)c2ccc(OC)c(OC)c2)cc1,8.2,n,n,n,n,n
COC(=O)C1=C(C)NC2=C(C(=O)CCC2)C1c1ccc(O)c([N+](=O)[O-])c1 (stereo not given),n,n,n,n,x,x
COc1cc2nc(NC(=O)C3=COCCO3)sc2cc1OC,n,n,n,n,x,x
Cc1nc(NCCC#N)cc(-c2cncc(-c3cc4ccccc4s3)c2)n1,n,n,n,n,x,x
CCc1nnc(NC(=O)CCCOc2ccccc2C)s1,12,n,n,n,n,n
C/C(=C\c1ccccc1)C(=O)NCCc1ccccc1,15,n,n,n,n,n
COC(=O)C1=C(C)NC(=S)NC1c1ccc(C)c([N+](=O)[O-])c1 (stereo not given),n,n,n,n,x,x
O=C(/C=C/c1cccs1)Nc1ccccc1,n,n,n,n,x,x
COc1ccc(OC)c(NC(=O)COc2ccc(Br)cc2C(C)(C)C)c1,5.9,n,n,n,n,n
O=C(NCc1cccnc1)c1cc(-c2ccc(F)cc2)no1,5.0,n,n,n,n,n
O=C1CCCN1CCCNc1nc(N2CCC(N3CCOCC3)CC2)nc2c1ncn2C1CCCCC1,14,n,n,n,n,n
COc1cc2c(cc1Cl)SC(C)C(=O)N2Cc1ccc(S(C)(=O)=O)cc1 (stereo not given),n,n,n,n,x,x
COc1ccc(CNC(=O)C(=O)N/N=C/c2ccccc2OCc2ccccc2)cc1,n,n,n,n,x,x
CCOc1cccc2c1OC(c1ccc(C(=O)OC)cc1)N1N=C(c3cccs3)CC21 (stereo not given),n,n,n,n,x,x
SMILES,GPR151 ag,TEAD-YAP inh,MITF inh,FBW7 act,GPR151 confirm,GPR119 counter
O=c1c2c(-c3ccccc3)csc2nc2c3ccccc3c(NCCCN3CCOCC3)nn12,n,n,n,n,x,x
COc1cc(/C=N\Nc2cc(=O)n(C)c(=O)n2C)ccc1O,5.7,n,n,n,n,n
C/C(=N\Nc1ccc(C(F)(F)F)cn1)c1ccncc1,6.4,n,n,n,n,n
CC(C)N(CCNC(=O)c1ccc2nc(Nc3ccnn3C)sc2c1)C(C)C,6.8,n,n,n,n,n
CC1CC(C)CN(S(=O)(=O)c2ccc(Sc3ccc(F)cc3)c(C(=O)NCc3ccc(Cl)c(Cl)c3)c2)C1 (stereo not given),n,n,n,n,x,x
O=C(c1ccc2ccccc2c1)N1CCN(c2ccccc2F)CC1,n,n,n,n,x,x
COc1ccc(CCNC2CC(=O)N(c3ccccc3)C2=O)cc1 (stereo not given),5.8,n,n,n,n,n
O=C(COC(=O)CCN1C(=O)c2cccc([N+](=O)[O-])c2C1=O)NCC(F)(F)F,6.0,n,n,n,n,n
CC(C)(O)c1ccccc1CC[C@@H](SCC1(CC(=O)O)CC1)c1cccc(/C=C/c2ccc3ccc(Cl)cc3n2)c1,6.7!,n,n,n,n,n
